Assay outcomes deposited in PubChem BioAssay by Sanford-Burnham Center for Chemical Genomics.
TWEAK Fn14 block – inhibitors of TWEAK-Fn14 interaction signaling; TWEAK-stimulated Fn14 reporter cells, luciferase luminescence, 8 h; inhibition, % at 10 µM; actives 2% (n = 360,000); in the data active = inhibition above about 50%
Peg3 prom inh-1 – Peg3 promoter activity inhibition; HeLa PEG-Prom luciferase reporter, luminescence, overnight; inhibition, % at 20 µM; actives 1.7% (n = 360,000); AID 588405;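 active = inhibition of at least 50% at 20 µM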
KKLEB cytotox – reduces viability of KKLEB cystic fibrosis airway cells. actives 0.36% (n = 360,000). KKLEB CF airway cells viability, ATPlite luminescence, overnight; active compounds read low; cells stimulated with P. aeruginosa culture filtrate. activity change (cytotoxicity), % at 5 µM. AID 602141;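 active = corrected activity change at or below -50% at 5 µM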
HIF-2a block – blocks HIF-2a reporter activity. 786-0 RCC cells HIF-2a reporter, luciferase luminescence, overnight. inhibition, % at 18.8 µM. actives 0.72% (n = 360,000). AID 624352;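 active = inhibition of the luminescence signal of 40% or more relative to plate controls, in a single-dose primary screen at 18.75 µM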
TROY NFkB inh – blocks TROY-dependent signaling in reporter cells | Q293 LMP1-TROYcd NF-kB luciferase reporter, 4 h | actives 0.98% (n = 360,000) | inhibition, % at 10 µM;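 active = compounds whose plate-normalised and pattern-corrected inhibition of the luciferase reporter signal at the single screening dose is 50% or more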
CF NFkB inh – blocks PAF-induced NF-kB reporter in cystic fibrosis cells; KKLEB NF-kB-GFP reporter, GFP fluorescence overnight; inhibition, % at 5 µM; actives 0.86% (n = 360,000);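 active = at least 50% inhibition at 5 µM, scaled per plate between neutral and stimulator controls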;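 also: PAF is a Pseudomonas aeruginosa culture filtrate used as stimulus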
Peg3 prom inh-2 – Peg3 promoter inhibition confirmation; shares compounds with Peg3 prom inh-1; HeLa PEG-Prom luciferase reporter, luminescence, overnight; inhibition, % at 20 µM; actives 84% (n = 1,300);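 active = at 20 µM dose, 40% or more inhibition averaged across four replicates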
Large screens that a line does not name were inactive (follow-up assays come after a bar, where shown); ! = not confirmed by another sample. Hits are enriched below; roughly 4% of the tested compounds scored in any of these assays.

Cc1ccc(S(=O)(=O)c2c(N)n(CCCN(C)C)c3nc4ccccc4nc23)cc1	none
CC(=O)c1ccc(NC(=O)c2ccc([N+](=O)[O-])o2)cc1	none
O=C(N/N=C\c1c(O)ccc2ccccc12)c1cncc(Br)c1	Peg3 prom inh-1 65.5 | Peg3 prom inh-2 59.6
COc1ccc2nc3ccccc3nc2c1NC(=O)c1ccccc1Cl	none
Oc1c(Cl)cc(Cl)c2cccnc12	Peg3 prom inh-1 64, TROY NFkB inh 63 | Peg3 prom inh-2 66
c1cncc(-c2nc(NCC3COc4ccccc4O3)c3ccccc3n2)c1 (stereo not drawn)	Peg3 prom inh-1 58.4 | Peg3 prom inh-2 68.3
O=C(/C=C/c1ccccc1)Nc1nc(-c2ccncc2)cs1	TROY NFkB inh 52.7
Cn1cc(CN2CCCC(C(=O)Nc3ccc(-c4cccc(F)c4)cc3)C2)cn1 (stereo not drawn)	Peg3 prom inh-1 53 | Peg3 prom inh-2 77
COc1ccc(C(=O)Nc2nnc(-c3ccco3)s2)cc1	TWEAK Fn14 block 85, Peg3 prom inh-1 63 | Peg3 prom inh-2 inactive
O=C(Nc1ccccc1Br)c1ccc(OC(=S)N2CCOCC2)cc1	none
Cc1ccc(OCc2nc(-c3ccccn3)n[nH]2)cc1	none
Cn1cc(C(CC(=O)O)C(=O)O)c2ccccc21 (stereo not drawn)	none
COc1ccc(NC(=O)c2cc3c(Cl)nc4ccccc4c3s2)c(OC)c1	Peg3 prom inh-1 52.4 | Peg3 prom inh-2 inactive
OC(COc1cccc2ccccc12)CN1CCCC1 (stereo not drawn)	none
COc1ccc(-c2csc(NC(=O)C3COc4ccccc4O3)n2)cc1OC (stereo not drawn)	Peg3 prom inh-1 66 | Peg3 prom inh-2 inactive
Cc1cc(C)c2nc(NNC(=O)c3ccc(S(=O)(=O)N4CCCCC4)cc3)sc2c1	Peg3 prom inh-1 55 | Peg3 prom inh-2 66
C=CC(=O)Nc1cccc(Nc2nc(N[C@H]3CC[C@H](N(C)C)CC3)nc3c2ncn3C(C)C)c1	TWEAK Fn14 block 99.0, Peg3 prom inh-1 101.7, KKLEB cytotox -70.0, HIF-2a block 71.5, TROY NFkB inh 76.8, CF NFkB inh 84.6
CC(C)(C)c1ccc(C(=O)NCC(=O)OCC(=O)Nc2nc(-c3ccc(F)cc3)cs2)cc1	none
Cc1cccc(NC(=O)CSc2cc(C)c(C#N)c3nc4ccccc4n23)c1	none
COc1cc(OC)c2c(-c3ccccc3)cc(=O)oc2c1C(CCN1CCOCC1)c1ccc(N(C)C)cc1 (stereo not drawn)	none
Cc1ccc(C(=O)c2no[n+]([O-])c2C(=O)c2ccc(C)cc2)cc1	TWEAK Fn14 block 53.4, Peg3 prom inh-1 107.3, KKLEB cytotox -76.2, CF NFkB inh 99.5 | Peg3 prom inh-2 99.8
CCCc1nc2oc3c(Cl)ncnc3c2c2c1CCCC2	Peg3 prom inh-1 99.1 | Peg3 prom inh-2 inactive
CCOc1ccc(-n2c(=O)c3sccc3n(Cc3cccc([N+](=O)[O-])c3)c2=O)cc1	none
CNC(=O)c1ccc(NC(=O)CN2c3cccc4cccc(c34)S2(=O)=O)cc1	none
Cc1ccc(Cn2c(CCNc3nc(-c4ccc(Cl)c([N+](=O)[O-])c4)cs3)nc3cc(Cl)c(Cl)cc32)cc1	Peg3 prom inh-1 73 | Peg3 prom inh-2 inactive
Cc1cc2cc(C)c3nnc(SCC(=O)Nc4ccc(S(=O)(=O)N5CCCCC5)cc4)n3c2cc1C	Peg3 prom inh-1 69 | Peg3 prom inh-2 inactive
COCCn1c(=O)[nH]c2cc(C(=O)N3CCN(c4ccc(Cl)cc4)CC3)ccc2c1=O	none
Cc1ccc(CN(C)C(=O)CCc2nc3sc4c(c3c(=O)[nH]2)CCCC4)o1	none
O=C(CN(Cc1ccc(Br)cc1)S(=O)(=O)c1ccccc1)NCc1cccnc1	none
CCC(=O)NC(c1cccs1)c1cc(Cl)c2cccnc2c1O (stereo not drawn)	Peg3 prom inh-1 56 | Peg3 prom inh-2 58
COc1ccc(C[C@H]2CN3C(=NC[C@@H]3Cc3ccc(O)cc3)N2C[C@H](C)NC(=O)CCC2CCCCC2)cc1	Peg3 prom inh-1 63.1 | Peg3 prom inh-2 inactive
COc1cccc(CNc2ccc3c(c2)CCC3)c1	TWEAK Fn14 block 51
Cc1ccccc1CNC(=O)C1CCCN(c2nnc(C)c3c(C)n(-c4ccccc4)nc23)C1 (stereo not drawn)	Peg3 prom inh-1 63 | Peg3 prom inh-2 81
COc1ccc2sc(N(CCCN(C)C)C(=O)c3ccc(S(=O)(=O)N4CCCc5ccccc54)cc3)nc2c1	Peg3 prom inh-1 84 | Peg3 prom inh-2 96
Cc1cccnc1C1=NOC(Cc2ccccc2)C(=O)N1Cc1ccc(F)cc1 (stereo not drawn)	none
COc1ccc(CC(=O)Nc2ccc(-c3nnc(-c4ccccc4)o3)cc2)cc1OC	none
CC(=O)NC(c1ccccc1)c1cc(Cl)c2cccnc2c1O (stereo not drawn)	Peg3 prom inh-1 51 | Peg3 prom inh-2 65
O=C(Nc1ccccc1)c1nc[nH]c1C(=O)NCCN(CCNC(=O)c1[nH]cnc1C(=O)Nc1ccccc1)CCNC(=O)c1[nH]cnc1C(=O)Nc1ccccc1	none
Cc1c(OCC(=O)NC2CC(C)(C)NC(C)(C)C2)ccc2c1oc(=O)c1ccccc12	Peg3 prom inh-1 100 | Peg3 prom inh-2 85
CCOC(=O)C1=C(COCCN)NC(C)=C(C(=O)OC)C1c1ccccc1Cl (stereo not drawn)	Peg3 prom inh-1 69!, TROY NFkB inh 66! | Peg3 prom inh-2 89
CN1CCC(NC(=O)c2cc(-c3cccc(Br)c3)nc3ccccc23)CC1	Peg3 prom inh-1 105 | Peg3 prom inh-2 79
C=C1C(C(=O)N2CCN(C)CC2)C1C(=O)N1CCN(C)CC1 (stereo not drawn)	none
N=c1n(CCN2CCCC2)c2ccccc2n1CC(O)c1ccc(Cl)c(Cl)c1 (stereo not drawn)	Peg3 prom inh-1 115 | Peg3 prom inh-2 98
Cc1ccc(-c2csc(NC(=O)c3ccc(Br)cc3)c2C(=O)O)cc1	none
COc1cc(CNCCN2CCOCC2)ccc1OCc1ccc(Cl)cc1Cl	Peg3 prom inh-1 57 | Peg3 prom inh-2 79
C[C@H](NC(=O)c1[nH]cnc1C(=O)Nc1ccc(CNC(=O)OC(C)(C)C)cc1)C(=O)OCc1ccccc1	TWEAK Fn14 block 52, Peg3 prom inh-1 97, TROY NFkB inh 74
CN(CC(=O)NCC1COc2ccccc2O1)S(=O)(=O)c1ccc(Cl)cc1 (stereo not drawn)	none
CC(=O)[C@@]1(O)CC[C@H]2[C@@H]3CCC4=CC(=O)CC[C@]4(C)[C@H]3[C@@H](O)C[C@@]21C	none
CCOC(=O)N1CCN(CC(O)c2c[nH]c3ccccc23)CC1 (stereo not drawn)	none
CN(C)C(=O)CCc1ccc2c3c([nH]c2c1)[C@]1(C)[C@@H](C(=O)N2CCCCC2)C[C@H](CC(=O)NC(C)(C)C)C(=O)N1CC3	none
CN(CC(=O)Nc1ccccc1Br)C(=O)CNC(=O)Cc1cccc2ccccc12	none
